Compound activity deposited in PubChem by National Center for Advancing Translational Sciences (NCATS).
Hits are enriched below; roughly 11% of the tested compounds scored in any of these assays.
KDM4E inh: blocks human JMJD2E demethylase activity; JMJD2E catalytic domain, FDH-coupled NADH fluorescence (FDH is formaldehyde dehydrogenase); Potency, µM (series often up to 57.1 µM), hits mostly inhibitors; 230,000 tested, 1.6% active; AID 2147; also: nearly all actives have a fitted effect of over 50% in size
ALDH1A1 inh-1: ALDH1A1 (human) enzyme inhibition; 220,000 tested, 7.3% active; Purified ALDH1A1, NADH fluorescence, propionaldehyde substrate; P00352; Potency, µM (top dose mostly 75.3 µM), most hits filed as inhibitors
PNC inhibitor: perinucleolar compartment assembly inhibition. PC3M PTB-GFP, PNC prevalence imaging, 16 h; stronger effect = lower value. activity change (PNC), negative = inhibition, % at 10 µM. 140,000 tested, 3.1% active. AID 2417;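 active = readout at or below -70, meaning at least 70% loss of cells showing the perinucleolar compartment, a nuclear body marking cancer cells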
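Compounds are pinned in duplicate onto adhered PC3M cells stably expressing GFP-tagged PTB and incubated 16 h at 37 C. Cells are then fixed, nuclei stained with Hoechst, and PNC-positive cells counted.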
HPGD inh: blocks human HPGD enzyme activity | P15428 | purified HPGD, NADH fluorescence kinetic, PGE2 substrate | Potency, µM, most hits filed as inhibitors | 150,000 tested, 4.3% active | AID 894
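NADH formation kinetics: reaction with 30 uM PGE2 and 1 mM NAD+ (final), 20 nM enzyme, Tris-HCl pH 8 with Tween 20, after 15 min compound preincubation at room temperature. Fluorescence change, last versus first of five reads.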
HPGD inh conf: human HPGD enzyme inhibition, confirmation | AID 2429 | shares compounds with HPGD inh | Potency, µM (highest dose often 57.1 µM), hits mostly inhibitors | recombinant HPGD, NADH fluorescence, PGE2 substrate | 90 tested, 90% active; calls by dose curve
ALDH1A1 inh-2: Confirms inhibition of human ALDH1A1 with counterscreen | shares compounds with ALDH1A1 inh-1 | purified ALDH1A1, NADH fluorescence, propionaldehyde/NAD+ | Potency, µM (top dose mostly 57.1 µM), actives largely listed as inhibitors | 90 tested, 90% active; calls by dose curve
Large screens that a line does not name were inactive (follow-up assays come after a bar, where shown). Unless noted, calls follow the shape of the dose curve; as a rule, active = well fitted inhibition curve with a large enough effect (not every such curve was filed as active); inconclusive = small, poorly fitted or top-dose-only effect, or another doubt; inactive = no such curve, though single readings can be large or run the other way.

CC(C)N(C(=O)CCl)c1ccccc1	ALDH1A1 inh-1 0.028µM (no result: PNC inhibitor) | ALDH1A1 inh-2 0.05µM
CN[C@@H](C)[C@H](O)c1ccccc1	KDM4E inh 3.5µM, ALDH1A1 inh-1 0.5µM, HPGD inh 0.79µM (no result: PNC inhibitor) | HPGD inh conf 1.4µM | ALDH1A1 inh-2 0.45µM
O=P1(Nc2ccc(F)cc2)COc2ccccc2OC1	HPGD inh 1.1µM | HPGD inh conf 1µM
COc1ccc2c(c1)CCC1[C@@H]2CCC2(C)[C@@H](NCCCCCCN3C(=O)C=CC3=O)CC[C@@H]12 (stereo partly drawn)	ALDH1A1 inh-1 0.11µM (no result: PNC inhibitor) | ALDH1A1 inh-2 0.5µM
CCCCC/C=C\C/C=C\CCCCCCCCCC(=O)NCCO	none (no result: PNC inhibitor)
CCc1cccc(C)c1N(C(=O)CCl)C(C)COC (stereo not drawn)	none (no result: PNC inhibitor)
O=c1oc(Cl)c(Cl)c2ccccc12	ALDH1A1 inh-1 0.56µM (no result: PNC inhibitor) | ALDH1A1 inh-2 0.25µM
CC(C)C(=O)CP(=O)(O)O	none (no result: KDM4E inh, PNC inhibitor)
CS(=O)(=O)O[C@H]1CN2CCC1CC2	none (no result: KDM4E inh, PNC inhibitor)
CCc1ccc(N2C(=O)NC(=O)/C(=C\c3cccn3CCOc3ccc(C(C)C)cc3)C2=O)cc1	none
CCC(C=C[C@@H]1OC(=O)C=C[C@H]1C)=C[C@H](C)CC=CC(C)=C[C@@H](C)C(=O)[C@@H](C)[C@H](O)[C@@H](C)CC(C)=CC(=O)O	ALDH1A1 inh-1 0.22µM (no result: KDM4E inh, PNC inhibitor) | ALDH1A1 inh-2 1.1µM
